# From publication PMC5540273 (PLoS ONE, 2017)
# Experiments:
# CTK = system: T1, CTK
# T1 construct: gene MATK
# DCAMKL1 = system: T2, DCAMKL1
# T2 construct: gene DCLK1
# DCAMKL3 = system: T3, DCAMKL3
# T3 construct: gene DCLK3
# DLK = system: T4, DLK
# T4 construct: gene MAP3K12
# DRAK1 = system: T5, DRAK1
# T5 construct: gene STK17A
# 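Further: kd values determined as follow-up on hits from a single-replicate KINOMEscan panel screen.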
structure (smiles),measurement,setting,value
Cc1cccc(-c2nc(Nc3ccc4[nH]nnc4c3)c3ccccc3n2)n1 [GW867587],Kd,CSNK2A1,0.77 µM
O=C(Nc1ccccc1)Nc1ccc(Oc2ccc3nccn3n2)cc1,Kd,CTK,> 10 µM
COC(=O)c1cccc(NC(=O)NCCNc2ccnc(Nc3ccc(F)cc3)n2)c1 [GSK1379883],Kd,DCAMKL1,> 10 µM
C[C@@H]1CCN(C(=O)CO)C[C@@H]1N(C)c1ncnc2[nH]ccc12,Kd,DCAMKL3,0.24 µM
CSc1nn2c(=O)cc(N3CCOCC3)nc2n1Cc1cccc(Cl)c1Cl [GSK2347225],Kd,DLK,> 10 µM
Clc1ccc(-c2cc(-c3c[nH]nc3-c3ccccn3)ccn2)cc1 [GW681251],Kd,DLK,> 10 µM
FC(F)(F)c1ccc(-c2cc(-c3c[nH]nc3-c3ccccn3)ccn2)cc1 [GW599550],Kd,EIF2AK1,> 10 µM
Clc1cccc(-c2nc(Nc3ccncc3)c3ccccc3n2)c1 [GW873004],Kd,EPHA1,> 10 µM
FC(F)(F)c1ccc(-c2nn3ncccc3c2-c2ccnc(Nc3cccc(C(F)(F)F)c3)n2)cc1 [GW828205],Kd,EPHA4,> 10 µM
CC(C)(C)OC(=O)NC1CCCN(c2cc(-c3ccc4c(N)n[nH]c4c3)nc(N)n2)C1 (centres unmarked) [GSK2286096],Kd,DRAK1,0.13 µM
same,Kd,DYRK2,0.44 µM
CCC(CC)(CC)n1cnc2c(N)ncnc21 [SKF-97620],Kd,EPHA2,> 10 µM
O=C(Nc1n[nH]c2nc(-c3ccco3)c(Br)cc12)c1ccc(CN2CCCC2)cc1.O=C(O)[C@H](O)[C@@H](O)C(=O)O [SB-742352],Kd,EPHA4,> 10 µM
same,Kd,EPHA6,> 10 µM
